Results on 14 molecules are retold here after PubChem BioAssay.

The nature of experiment [1]: inhibitors of TNFa-induced NFkB p65 translocation, primary screen, imaging, HUVEC, MLSMR starter and 10KST1 sets (AID 438;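 active = inhibition above 20% together with a positive visual image hit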;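 also: compound added about 3h40 before a 20 min TNFalpha stimulation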;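 as to inhibition: signal is the nuclear over cytoplasmic p65 intensity ratio per well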). The conditions noted are these: HUVEC TNFa-induced p65 nuclear translocation; cell count: measured here: nuclei count (cytotoxicity indicator), at 2.08 µM; inhibition: at 2 µM, stronger effect = higher value, 0% TNFa-plus-vehicle, 100% no-TNFa wells.
The nature of experiment [2]: inhibitors of mutant huntingtin aggregation, primary screen, imaging, exon1htt(103Q)mCFP cells, high-content imaging (AID 483;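 active = visual image review flags a hit and inhibition of aggregation exceeds 20%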;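 also: compound exposure lasted 3 days before fixation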;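 as to nuclei count: percent of the per-plate median nuclei count of sample wells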). Conditions: exon1htt(103Q)mCFP cell line, aggregate imaging, at 2 µM; inhibition of aggregation: stronger effect = higher value; nuclei count: measured here: cell count, toxicity.
Experiment [3] in a line: inhibitors of E-selectin induction by TNFa, primary screen, imaging, HUVEC, immunofluorescence, MLSMR starter and 10KST1 sets (AID 487;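 active = visually confirmed hit in the image check and inhibition above 20%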;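 as to inhibition: signal is fraction of cell area covered by stained E-selectin grains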;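 as to nuclei count: 100% = median nuclei count of all wells on the same plate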). Conditions: HUVEC TNFalpha-induced E-selectin immunofluorescence imaging, at 2 µM; inhibition: stronger effect = higher value; nuclei count: measured here: cell number, toxicity.
In experiment [4] the target is Voltage-gated potassium channel subunit beta-2 (Rattus norvegicus) (UniProt P62483). Briefly: KvBeta enzyme negative modulators, primary screen, biochemical, NADPH fluorescence (AID 622).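 Also: slope of raw intensity against log time taken from 70 to 1610 s.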 The conditions noted are these: recombinant KvBeta, 4-cyanobenzaldehyde reduction, at 10 µM, stronger effect = higher value.
The target is the same in experiment [5]. Put plainly: KvBeta positive modulators, primary screen, biochemical, NADPH fluorescence (AID 623;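 active = NADPH fluorescence slope more negative than the mean of all samples by about 3 SD, 99.7% confidence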;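 also: fluorescence intensity change per second fitted from 20 to 320 s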). Conditions: Recombinant KvBeta, NADPH fluorescence decrease slope, 10 min; at 10 µM; stronger effect = lower value.
For experiment [6], the target named is Alpha-2C adrenergic receptor (Homo sapiens) (UniProt P18825). Briefly: modulators of alpha2C/GIRK thallium flux, primary screen, cell-based, HEK293 alpha2C/GIRK1/2 (AID 624;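 active = fluorescence slope after compound addition differing from the mean of all screened samples at 99.7% confidence, in either direction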;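 also: slope of fluorescence ratio to pre-addition baseline per second over 15 to 24 s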). The conditions noted are these: thallium flux BTC fluorescence, at 10 µM, actives lie on both sides.
Experiment [7] is described as follows: inhibitors of Sendai virus-induced IRF3 signaling, primary screen, TLR/RLR signaling modifier project, cell-based, Sendai virus stimulus, luciferase, 10K MLSCN set (AID 602276;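 active = inhibition at or above 50% at 10 µM; inactive = inhibition below 50%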;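 also: firefly luciferase from ISG56 promoter only with Renilla not read in this screen; 0% = Sendai virus plus DMSO and 100% = medium plus DMSO without virus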). Conditions: HEK293 RL24 IRF3 luciferase reporter, at 10 µM, stronger effect = higher value.
A short description of experiment [8]: inhibitors of poly I:C-induced TLR3 signaling, primary screen, cell-based, poly I:C stimulus, luciferase, 10K MLSCN set (AID 602277;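 active = inhibition of the reporter signal at or above 50%; inactive = inhibition below 50%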). Conditions: HEK293-TLR3 RL24 IRF3 luciferase reporter, at 10 µM, stronger effect = higher value.

Molecules are shown by their SMILES. Activity calls are given as the source filed them.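 The calls were made as follows, unless noted: active = fluorescence slope higher than the sample average by over 3 SD (cut at about -0.22 in these data, passing the limit was not always enough); inactive = the rest.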

Sequence of Voltage-gated potassium channel subunit beta-2 (Rattus norvegicus) (P62483 whole entry, looked up): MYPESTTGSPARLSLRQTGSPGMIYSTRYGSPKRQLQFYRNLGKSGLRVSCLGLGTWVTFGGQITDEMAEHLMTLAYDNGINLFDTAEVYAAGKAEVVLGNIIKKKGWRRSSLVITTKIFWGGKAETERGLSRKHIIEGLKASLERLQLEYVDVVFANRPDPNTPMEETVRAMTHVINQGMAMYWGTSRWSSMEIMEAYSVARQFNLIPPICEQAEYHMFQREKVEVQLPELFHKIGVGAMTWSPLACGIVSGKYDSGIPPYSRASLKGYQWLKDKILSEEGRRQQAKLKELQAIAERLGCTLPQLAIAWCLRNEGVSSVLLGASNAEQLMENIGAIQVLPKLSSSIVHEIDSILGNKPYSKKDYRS
Sequence of Alpha-2C adrenergic receptor (Homo sapiens) (P18825 whole entry, looked up): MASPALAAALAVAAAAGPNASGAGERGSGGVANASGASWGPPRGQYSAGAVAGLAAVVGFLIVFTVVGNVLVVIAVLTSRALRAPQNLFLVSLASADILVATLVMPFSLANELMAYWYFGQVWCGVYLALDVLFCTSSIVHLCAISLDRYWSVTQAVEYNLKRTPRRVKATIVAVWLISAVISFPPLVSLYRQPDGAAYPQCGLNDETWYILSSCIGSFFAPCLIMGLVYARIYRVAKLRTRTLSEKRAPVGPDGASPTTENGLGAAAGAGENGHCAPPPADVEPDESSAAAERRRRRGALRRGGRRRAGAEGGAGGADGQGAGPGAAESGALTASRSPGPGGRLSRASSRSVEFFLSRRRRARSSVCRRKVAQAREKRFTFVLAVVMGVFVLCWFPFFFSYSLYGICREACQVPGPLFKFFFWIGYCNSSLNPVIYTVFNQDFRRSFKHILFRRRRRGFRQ

Take `Cc1ccccc1OCc1nnc(SCC(=O)NCc2ccccc2)n1C`: in experiment [1], the cell count turned out to be 409. Moreover, the inhibition in experiment [1] was 3.9% (inactive); in experiment [3], -22.7% (inactive); in experiment [7] it was 12% (inactive); in experiment [8] it was 23.6% (inactive). The inhibition of aggregation in experiment [2] is -6.5% (inactive). The nuclei count in experiment [2] was found to be 106%; in experiment [3], 120%. Besides, in experiment [4], the fluorescence slope is -0.521 (inactive). Also, the NADPH fluorescence slope in experiment [5] is 5.8e-06 (inactive). The slope in experiment [6] is 0.00575 (inactive).

Take `COc1ccccc1CC(=O)Nc1ccc(OC)c(OC)c1`: in experiment [1], the cell count amounted to 330. The inhibition was -8.4% (inactive) in experiment [1], -157% (inactive) in experiment [3], 14.5% (inactive) in experiment [7] and 21.7% (inactive) in experiment [8]. Moreover, in experiment [2], the inhibition of aggregation is 17.1% (inactive). The nuclei count in experiment [2] came to 102%; in experiment [3], 118%. In addition, the fluorescence slope in experiment [4] is -0.466 (inactive). Further, the NADPH fluorescence slope in experiment [5] is -5.5e-05 (inactive). Further, the slope in experiment [6] was 0.00704 (inactive).

Turning to `COc1ccc(S(=O)(=O)Cc2ccc(C(=O)N3CCOCC3)o2)cc1`, the cell count in experiment [1] is 551. The inhibition in experiment [1] is -0.2% (inactive); in experiment [3] it was -79.8% (inactive); in experiment [7] it was 8.1% (inactive); in experiment [8], 19.3% (inactive). Moreover, in experiment [2], the inhibition of aggregation is -10.7% (inactive). In addition, the values for the nuclei count in experiment [2] and in experiment [3] were 93% and 105%, respectively. The fluorescence slope in experiment [4] was -0.615 (inactive). For the same molecule, in experiment [5], the NADPH fluorescence slope is -2.5e-05 (inactive). For the same molecule, the slope in experiment [6] was 0.0067 (inactive).

For `CCCCOc1ccccc1NC(=O)c1ccco1`, the cell count in experiment [1] was 334. Moreover, the inhibition in experiment [1] is 11% (inactive); in experiment [3], -54.6% (inactive); in experiment [7], 18.5% (inactive); in experiment [8], 18.5% (inactive). In addition, the inhibition of aggregation in experiment [2] was -21.3% (inactive). For the same molecule, the values for the nuclei count in experiment [2] and in experiment [3] were 91.7% and 122%, respectively. In addition, the fluorescence slope in experiment [4] is -0.517 (inactive). Moreover, the NADPH fluorescence slope in experiment [5] was -4.6e-05 (inactive). In addition, the slope in experiment [6] is 0.00466 (inactive).

Regarding `Cc1noc(C)c1C(=O)N1CCN(C(=O)c2sc3cc(Cl)ccc3c2Cl)CC1`, the cell count in experiment [1] is 600. Also, the inhibition in experiment [1] was -5.4% (inactive); in experiment [3], -78.2% (inactive); in experiment [7] it was 8.91% (inactive); in experiment [8] it was 9.68% (inactive). Also, in experiment [2], the inhibition of aggregation is 0.7% (inactive). Further, the nuclei count in experiment [2] stood at 111%; in experiment [3], 100%. Also, in experiment [4], the fluorescence slope is -0.328 (inactive). The NADPH fluorescence slope in experiment [5] is -6.4e-05 (inactive). The slope in experiment [6] was 0.00474 (inactive).

For the molecule `Cc1cc(C)c2cc3c(ccn3C3OC[C@H](O)[C@H](O)[C@H]3O)cc2n1` (some centres undefined), in experiment [1], the cell count came to 699. Moreover, the inhibition in experiment [1] is -21.8% (inactive); in experiment [3], -106% (inactive); in experiment [7], 15.4% (inactive); in experiment [8] it was 27.3% (inactive). Besides, the inhibition of aggregation in experiment [2] was -19.6% (inactive). For the same molecule, the nuclei count in experiment [2] was found to be 121%; in experiment [3] it was 95.9%. For the same molecule, in experiment [4], the fluorescence slope is -0.0157 (active). In experiment [5], the NADPH fluorescence slope is -2.8e-05 (inactive). For the same molecule, the slope in experiment [6] is 0.002 (inactive).

With `CCc1ccccc1NC(=O)C(C#N)Cc1cccnc1` (centres undefined), the cell count in experiment [1] was found to be 575. Also, the inhibition in experiment [1] is -1.5% (inactive); in experiment [3], -21.3% (inactive); in experiment [7], -6.51% (inactive); in experiment [8] it was 19% (inactive). Further, the inhibition of aggregation in experiment [2] was 2.2% (inactive). Further, the figures for the nuclei count in experiment [2] and in experiment [3] were 100% and 104%, respectively. In addition, in experiment [4], the fluorescence slope is -0.51 (inactive). The NADPH fluorescence slope in experiment [5] was -9e-07 (inactive). Moreover, in experiment [6], the slope was 0.00548 (inactive).

On to `O=C(CCn1c(=O)oc2ccccc21)NCCN1CCOCC1`, for which the cell count in experiment [1] stood at 653. The inhibition was -15.1% (inactive) in experiment [1], -9.1% (inactive) in experiment [3], -16.3% (inactive) in experiment [7] and -13% (inactive) in experiment [8]. For the same molecule, the inhibition of aggregation in experiment [2] was 2.6% (inactive). The results for the nuclei count in experiment [2] and in experiment [3] were 110% and 99.8%, respectively. In addition, the fluorescence slope in experiment [4] is -0.58 (inactive). For the same molecule, in experiment [5], the NADPH fluorescence slope is -5.4e-05 (inactive). Further, the slope in experiment [6] was 0.00667 (inactive).

Consider `CCN1CCN(CCNC(=O)c2cn(C(C)c3ccccc3F)nn2)CC1` (centres undefined), for which the cell count in experiment [1] is 560. Moreover, the inhibition in experiment [1] is -29.6% (inactive); in experiment [3] it was -32.9% (inactive); in experiment [7], 12% (inactive); in experiment [8] it was 9.63% (inactive). Also, the inhibition of aggregation in experiment [2] was -18.1% (inactive). Besides, the nuclei count in experiment [2] turned out to be 112%; in experiment [3], 110%. The fluorescence slope in experiment [4] is -0.61 (inactive). In addition, the NADPH fluorescence slope in experiment [5] is -1.9e-05 (inactive). The slope in experiment [6] is 0.00807 (inactive).

For `CC(C)(C)n1nnnc1C(c1cccs1)N1CCN(Cc2ccccc2)CC1` (centres undefined), the cell count in experiment [1] turned out to be 482. Also, the inhibition in experiment [1] was -5.1% (inactive); in experiment [3], -163% (inactive); in experiment [7] it was 15.9% (inactive); in experiment [8] it was 17.6% (inactive). Moreover, the inhibition of aggregation in experiment [2] was 0% (inactive). Further, the nuclei count in experiment [2] stood at 100%; in experiment [3], 230%. Moreover, the fluorescence slope in experiment [4] is -0.606 (inactive). For the same molecule, in experiment [5], the NADPH fluorescence slope was -6.2e-06 (inactive). In experiment [6], the slope was 0.00586 (inactive).

Take `O=C(CN1CCN(c2nc(-c3ccccc3)cs2)CC1)Nc1ccc2c(c1)OCO2`: the cell count in experiment [1] was 529. Besides, the inhibition was -11.3% (inactive) in experiment [1], -77.7% (inactive) in experiment [3], -2.24% (inactive) in experiment [7] and -3.31% (inactive) in experiment [8]. Besides, in experiment [2], the inhibition of aggregation is -0.3% (inactive). Moreover, the nuclei count in experiment [2] turned out to be 106%; in experiment [3] it was 146%. The fluorescence slope in experiment [4] was -0.518 (inactive). For the same molecule, the NADPH fluorescence slope in experiment [5] is 1.7e-05 (inactive). Moreover, the slope in experiment [6] was 0.00563 (inactive).

As to `CCOC(=O)c1cc2c(=O)n3ccccc3nc2n(CCCOC)c1=NC(=O)C(C)(C)C`, in experiment [1], the cell count turned out to be 656. Moreover, the inhibition is 2.6% (inactive) in experiment [1], -203% (inactive) in experiment [3], 7.96% (inactive) in experiment [7] and 16.3% (inactive) in experiment [8]. For the same molecule, the inhibition of aggregation in experiment [2] was 39.3% (active). The nuclei count in experiment [2] amounted to 86.8%; in experiment [3], 95.3%. The fluorescence slope in experiment [4] is -0.348 (inactive). The NADPH fluorescence slope in experiment [5] is 7.9e-06 (inactive). Moreover, the slope in experiment [6] is 0.00456 (inactive).

On to `Cc1cccc2c1N(CC(=O)OC(C)C)C(=O)C2=O`, for which the cell count in experiment [1] came to 854. Further, the inhibition is 0% (inactive) in experiment [1], -67.4% (inactive) in experiment [3], -2.09% (inactive) in experiment [7] and 29% (inactive) in experiment [8]. The inhibition of aggregation in experiment [2] is -1.4% (inactive). Besides, the nuclei count worked out at 105% in experiment [2] and 121% in experiment [3]. Besides, in experiment [4], the fluorescence slope is -0.612 (inactive). In experiment [5], the NADPH fluorescence slope is -6.4e-06 (inactive). For the same molecule, the slope in experiment [6] is 0.00621 (inactive).

On to `CC(C)Cc1n[nH]c(=O)[nH]1`, for which the cell count in experiment [1] amounted to 742. The inhibition is -25.9% (inactive) in experiment [1], -36.3% (inactive) in experiment [3], -8.4% (inactive) in experiment [7] and 1.42% (inactive) in experiment [8]. In experiment [2], the inhibition of aggregation was -10.2% (inactive). Further, the nuclei count stood at 113% in experiment [2] and 120% in experiment [3]. The fluorescence slope in experiment [4] is -0.543 (inactive). Besides, in experiment [5], the NADPH fluorescence slope is -3.9e-05 (inactive). In addition, the slope in experiment [6] was 0.00544 (inactive).
